# Bioassay records deposited in PubChem by several laboratories.
# LYPLA2 inh: LYPLA2 (human) inhibition in PME1 counter-screen | actives 0.38% (n = 320,000) | recombinant LYPLA2, FP-Rh probe fluorescence polarization | inhibition, % at 5.9 µM | O95372;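 active means inhibition above the screen-wide mean plus 3 SD, limit set per campaign, cut at about 26% in these data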
# PREPL inhibitor: human PREPL enzyme inhibition; Q4J6C6; recombinant PREPL, fluorescence polarization activity-based probe; inhibition, % at 5.96 µM; actives 0.68% (n = 320,000); AID 2751; in the data active means inhibition above about 43%
# Target sequence (Q4J6C6 whole entry, looked up): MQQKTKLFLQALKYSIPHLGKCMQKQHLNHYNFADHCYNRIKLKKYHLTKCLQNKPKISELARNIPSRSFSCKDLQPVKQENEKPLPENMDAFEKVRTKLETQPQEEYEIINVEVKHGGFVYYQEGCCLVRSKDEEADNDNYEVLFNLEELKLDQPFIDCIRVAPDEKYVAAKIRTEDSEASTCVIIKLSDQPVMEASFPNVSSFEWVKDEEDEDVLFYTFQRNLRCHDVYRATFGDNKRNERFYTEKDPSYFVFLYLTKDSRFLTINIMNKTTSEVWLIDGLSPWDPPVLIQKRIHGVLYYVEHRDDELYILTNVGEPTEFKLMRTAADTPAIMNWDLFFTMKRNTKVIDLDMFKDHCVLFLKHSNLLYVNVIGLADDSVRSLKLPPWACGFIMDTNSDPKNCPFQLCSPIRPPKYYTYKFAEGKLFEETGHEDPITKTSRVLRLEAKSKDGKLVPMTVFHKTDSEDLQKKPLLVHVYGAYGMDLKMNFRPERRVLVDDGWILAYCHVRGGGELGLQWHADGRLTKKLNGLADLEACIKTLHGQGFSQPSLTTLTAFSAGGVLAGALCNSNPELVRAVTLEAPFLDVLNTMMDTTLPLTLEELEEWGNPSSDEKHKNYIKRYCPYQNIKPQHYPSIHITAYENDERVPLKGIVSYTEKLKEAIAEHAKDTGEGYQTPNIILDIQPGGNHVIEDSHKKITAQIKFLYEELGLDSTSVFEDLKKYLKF
# p97 ATPase inh: human p97 ATPase inhibition | recombinant p97 ATPase, Kinase-Glo ATP luminescence, 3 h | inhibition, % at 8 µM | actives 0.42% (n = 220,000) | AID 1481; in the data active means inhibition above about 15%
# Rin1 Abl inh: inhibitors of human Rin1-Abl protein interaction | inhibition, % at 7.35 µM | actives 0.4% (n = 360,000) | P00519+Q13671 | TR-FRET Rin1/Abl binding, biochemical; in the data active means inhibition above about 5%, passing the limit was not always enough
# LYPLA1 inh: LYPLA1 (human) inhibition in PME1 counter-screen | O75608 | actives 0.16% (n = 320,000) | recombinant LYPLA1, FP-Rh probe fluorescence polarization | inhibition, % at 5.9 µM | AID 2174;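 active means inhibition above the mean of all tested compounds plus 3 SD, set per campaign, cut at about 14% in these data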;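 further: inhibitors block serine hydrolase probe labeling of LYPLA1 so polarization falls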
# Hck Nef HTS: blocks Nef-activated human Hck kinase; Recombinant Hck-YEEI plus Nef, Z-Lyte FRET kinase assay; inhibition, % at 20 µM; actives 0.68% (n = 220,000);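 active means Hck-Nef kinase inhibition above about 50%, limit read from the data; inactive means inhibition below that limit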
# Hck-Nef confirm: confirmation of Hck-Nef kinase inhibitors | shares compounds with Hck Nef HTS | Recombinant Hck-YEEI:Nef, Z-Lyte FRET kinase assay | calls only at 10 µM | actives 28% (n = 1,300) | AID 463188;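 active means average inhibition of at least 50%, with Z-scores no higher than 3 in both the phospho-tyrosine peptide and fluorescence counterscreens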
# A number is an active result; . = inactive; / = not tested or not shown; + = active, no number. Hits are enriched below; roughly 1.7% of the tested compounds scored in any of these assays.
SMILES,LYPLA2 inh,PREPL inhibitor,p97 ATPase inh,Rin1 Abl inh,LYPLA1 inh,Hck Nef HTS,Hck-Nef confirm
COc1ccc(CCn2c(C)cc(C(=O)COC(=O)c3cnc(C)cn3)c2C)cc1,.,.,/,.,.,/,/
Cc1ccc(C)c(NC(=O)c2cnn3ccccc23)c1,.,.,.,.,.,67,+
COc1ccc(C(=O)CSc2nnc(-c3ccco3)c(-c3ccco3)n2)cc1,/,/,.,.,/,85,.
COc1ccc(-c2nc(N3CCOCC3)nc3n[nH]c(N)c23)cc1,.,.,.,.,.,64,+
COc1ccc(C2=CC3=C(Br)C(=O)C(C)(OC(=O)C4CCCC4)C(=O)C3=CO2)cc1 (stereo not given),.,.,/,.,.,82,+
CN(C)S(=O)(=O)N1CCN(S(=O)(=O)N2CCOCC2)CC1,.,.,.,.,.,57,/
Cc1ccc(-c2[nH]ncc2/C=N/n2c(C)nc3ccccc3c2=O)cc1,.,.,.,.,.,60,.
CCC1CCCCN1C(=O)CSc1n[nH]c(N)n1 (stereo not given),/,.,/,.,/,/,/
CCOC(=O)CCCCCC(=O)Nc1ccc2c(c1)C(=O)N([C@@H](C)CO)C[C@H](C)[C@H](CN(C)C(=O)Nc1ccc(F)cc1)OCCCC[C@H](C)O2,/,/,/,.,/,/,/
N#Cc1ncn(-c2ccc(Oc3ccccc3)cc2)c1N,.,.,.,.,.,74,.
Cn1c(-c2c(N)n(-c3ccccc3)c3nc4ccccc4nc23)nc2ccccc21,.,.,.,.,.,.,/
O=C(NCCCN1CCOCC1)c1ccc2c(c1)N(Cc1cccc(Cl)c1)C(=O)CS2,.,.,/,.,.,/,/
CCCCCCCCCCCCCCCC[n+]1ccc(C(N)=O)cc1,.,.,.,.,.,.,/
CCOc1ccc(NC(=O)CSc2nc3ccccc3nc2N2CC(C)OC(C)C2)cc1 (stereo not given),.,.,/,.,.,/,/
CCCNC(=O)C1(C)CCCN(C(=O)c2ccc(F)c(Cl)c2)C1 (stereo not given),/,/,/,.,/,/,/
CCCNC(=O)c1c(N)n(-c2cccc(OC)c2)c2nc3ccccc3nc12,.,.,.,.,.,77,/
O=C(Nc1ccc(NC(=O)c2sc3ccccc3c2Cl)cc1Cl)c1ccco1,.,.,.,.,.,78,.
N#Cc1c(-c2ccco2)nc(SCC(=O)Nc2cccc(Cl)c2)[nH]c1=O,.,.,.,.,.,56,+
Cc1cccn2c(=O)c(/C=N/O)c(Nc3ccccc3F)nc12,.,.,.,.,.,70,.
CC(=O)Nc1ccc(N2C(=O)c3ccc(C(=O)Nc4nnc(SCc5ccc(F)cc5)s4)cc3C2=O)cc1,.,.,.,.,.,86,.
COc1cc2ncnc(NCc3ccccc3)c2cc1OC,.,.,.,.,.,.,/
COc1ccc(C2=CC3=C(Br)C(=O)C(C)(OC(=O)c4ccc(Cl)nc4)C(=O)C3=CO2)cc1 (stereo not given),.,.,/,/,.,94,+
C[C@H]1CN(C2CCCCC2)C(=O)[C@@H]1CC(=O)Nc1ccccc1,/,/,/,.,/,/,/
CC1(OC(=O)c2cccs2)C(=O)C=C2C=C(c3ccsc3)OC=C2C1=O (stereo not given),.,.,/,/,.,/,/
O=C(O)C(=Cc1cccc([N+](=O)[O-])c1)c1ccccc1,/,/,/,.,/,/,/
SMILES,LYPLA2 inh,PREPL inhibitor,p97 ATPase inh,Rin1 Abl inh,LYPLA1 inh,Hck Nef HTS,Hck-Nef confirm
O=C(Nc1ccccc1)/C(=C\c1ccc(F)cc1)NC(=O)c1ccco1,.,.,/,.,.,/,/
Cc1oc(-c2ccccc2)nc1CS(=O)CC(=O)NC1CCCC1 (stereo not given),.,.,/,.,.,/,/
CN(Cc1ccco1)S(=O)(=O)c1nnc(NC(=O)c2ccccc2Cl)s1,.,.,/,.,.,/,/
CCn1cc(C(=O)NCc2ccco2)c2cc(OC)c(OC)cc2c1=O,.,.,.,.,.,.,/
CCOC(=O)CCCCC(=O)c1[nH]c(=O)[nH]c1C[n+]1ccccc1,.,.,.,/,.,.,/
Brc1ccc2ncc3ccccc3c2c1,/,/,/,.,/,/,/
COc1cc(/C=C2/C(=N)N3C(c4ccccc4)=CSC3=NC2=O)ccc1OCC(=O)O,.,.,.,.,.,79,+
O=C1c2cccc3cccc(c23)C(=O)C1(O)O,.,.,/,14,.,/,/
CC(=O)c1ccc(NC(=O)Cn2cnc(S(=O)(=O)N3CCc4ccccc43)c2)cc1,.,.,/,.,.,/,/
O=C(Nc1ccc(Cl)cc1)Nc1cccc(C(=O)O)c1,.,.,.,.,.,.,/
NC(=O)c1c(NC(=O)Cn2nc(C(=O)O)c3ccccc3c2=O)sc2c1CCC2,.,.,.,.,.,91,.
CCOC(=O)c1c(NC(=O)/C=C\C(=O)O)sc(C)c1-c1ccccc1,.,.,.,.,.,57,+
Cc1ccc(-n2nnnc2SCC(=O)N2Cc3ccccc3CC2C(=O)O)cc1 (stereo not given),.,.,.,.,.,.,/
CC(=O)n1cc(Nc2ccccc2C(=O)O)c2ccccc21,.,.,.,.,.,.,/
NC(=O)C1CN(C(=O)c2cccc(S(=O)(=O)N3CCc4ccccc43)c2)c2ccccc2O1 (stereo not given),.,.,/,.,.,/,/
CCCCCCc1cc2cc(S(=O)(=O)c3ccc(F)c(Cl)c3)c(=O)oc2cc1O,.,.,.,.,.,55,/
CCc1cc(C(=O)N/N=C/c2ccc(OC)cc2)c2ccccc2n1,.,.,/,.,.,/,/
CCN1/C(=C\C=C2\C(=O)N(C)C(=S)N2C)Sc2ccccc21,.,.,.,.,.,72,.
O=C(c1cnn(C(=O)c2cccc(S(=O)(=O)N3CCOCC3)c2)c1)c1ccccc1O,.,.,.,.,.,129,+
COC(=O)c1ccc(N2CCN(c3ccccc3)CC2)c(N)c1,.,.,/,.,.,/,/
Cc1ccc(NC(=O)CN2C(=O)S/C(=C\c3cccn3-c3cccc(C(=O)O)c3)C2=O)c(C)c1,30,.,.,.,.,78,+
CSc1ncc(C(=O)Nc2cccnc2)c(C(F)(F)F)n1,/,/,/,.,/,/,/
O=C1NC(=Nc2ccc(O)cc2)S/C1=C/c1ccco1,.,.,.,.,.,81,.
COc1ccccc1N1CCN(S(=O)(=O)CCNC(=O)c2ccccc2Br)CC1,.,.,/,.,.,/,/
CC1(C)Cc2nc(N3CCCC3)c(C#N)cc2CO1,.,.,.,.,.,74,.
